The results in this text go back to PubChem BioAssay AID651820 (National Center for Advancing Translational Sciences (NCATS), 2012).

Among all 340,000 compounds or so, about 12,000 (3.5%) were called active. About 18% were inconclusive and are not listed. For the sample, actives were picked, then their nearest neighbours and some compounds at random. Values without a mark were called inactive. Calls come from the whole dose curve; as a rule, active = well fitted inhibition curve with a large enough effect; inconclusive = small, poorly fitted or top-dose-only effect, or another doubt; inactive = no such curve, though single readings can be large or run the other way.
% is set by controls: 0 for no effect and ±100 for the full control effect; potency is the fitted concentration of half-maximal effect.

This test can be described thus: qHTS Assay for Inhibitors of Hepatitis C Virus (HCV). As to conditions: Huh7.5.1 HCVcc-Cre infection, luciferase reporter, 44 h; series mostly up to 41.8 µM; activity change, negative = inhibition: at the top concentration. The essentials:
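Antiviral activity was scored by luciferase reporter output from cells infected with HCVcc-Cre (~0.5 moi) in presence of compound, 44 h infection period, cells seeded 1,000/well 4 h prior.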
(Quantitative high-throughput screening tests each substance at several concentrations.)
As to `Cn1c(-c2ccc(F)cc2)cc2onc(-c3ccccc3Cl)c2c1=O`, the “activity change, negative = inhibition” value was 15.1%.

Regarding `CC1(C)CC(=O)C=C(c2ccc(Cl)c(C(F)(F)F)c2)C1`, the “activity change, negative = inhibition” value was 9.91%.

On to `COc1ccc(S(=O)(=O)N2CCOCC2)cc1NC(=O)CSc1nnc(NC2CC2)s1`, for which the “activity change, negative = inhibition” value was 6.7%.

`Cc1cc(NC(=O)COC(=O)/C=C/c2ccc(C)o2)no1`: the “activity change, negative = inhibition” value was 0.593%.

Consider `Cc1ccc(Nc2nc(N3CCOCC3)nc(N3CCOCC3)n2)cc1Cl`, for which the “activity change, negative = inhibition” value is 4.85%.

For `Cc1ccc(Nc2nc(N)nc(CN3CCN(Cc4ccccc4)CC3)n2)cc1Cl`, the “activity change, negative = inhibition” value was -23.6%.

`CNc1nc(Nc2ccc(C)c(Cl)c2)nc(N)c1[N+](=O)[O-]`: the Potency is 11.2 µM (active).

As to `Nc1ncnc2c1ncn2[C@@H]1O[C@H](CNS(=O)(=O)c2ccc(-c3ccno3)s2)[C@@H](O)[C@H]1O`, the “activity change, negative = inhibition” value was 2.29%.

In the case of `COc1cc(C=NNC(=O)c2cccnc2)ccc1OC(=O)c1ccccc1F`, the “activity change, negative = inhibition” value is -1.01%.

Consider `Cn1c(CCN2CCCC2)nc2cc(NS(=O)(=O)c3ccccc3)ccc21`, for which the “activity change, negative = inhibition” value is 2.98%.

For the compound `CCOc1ccc(S(=O)(=O)NCCC(=O)NCC2CCCO2)cc1` (stereo unspecified), the “activity change, negative = inhibition” value is 12.1%.

Turning to `C[C@H]1COC(=O)[C@H](CC(=O)OC(C)(C)C)C/C=C\C[C@@H](CC(=O)N[C@H](CO)Cc2ccccc2)C(=O)N1`, the “activity change, negative = inhibition” value is 19.3%.

Turning to `O=C(COC(=O)c1ncc(Cl)c(Cl)c1Cl)NCc1ccccc1`, the “activity change, negative = inhibition” value is 1.03%.

With `CCN(CC(=O)Nc1ccccc1C(F)(F)F)C(=O)C1CCN(C(=O)Nc2ccccc2)CC1`, the “activity change, negative = inhibition” value is 1.26%.

`COc1ccc(CCNC(=O)COC(=O)C2CCCCC2)cc1`: the “activity change, negative = inhibition” value was 19.3%.

As to `COc1cc(/C=C/C2=CC(C)(C)NC(=S)N2)cc(OC)c1OC`, the “activity change, negative = inhibition” value was 0.519%.

`Cc1nn(CC(=O)N2CCCCC2)c(=O)c2nn(-c3ccccc3)c(C)c12`: the “activity change, negative = inhibition” value was 9.96%.

As for `CCOc1ccc(NC(=O)COc2ccc(C(=O)NC3CCCc4ccccc43)cc2OC)cc1` (stereo unspecified), the “activity change, negative = inhibition” value was 1.4e-06%.

`CC(C)(C)c1ccc(S(=O)(=O)N2CCN(C(=O)c3ccc4c(c3)C(=O)N(Cc3ccncc3)C4=O)CC2)cc1`: the “activity change, negative = inhibition” value was 13.7%.

Regarding `O=C(OCCOc1ccccc1Cl)c1cc(S(=O)(=O)N2CCCCC2)ccc1N1CCOCC1`, the Potency is 2.51 µM (active).

As to `O=[N+]([O-])c1ccc(N2CCOCC2)cc1`, the “activity change, negative = inhibition” value is 9.72%.

With `O=c1oc2ccc(C#CC3(O)CCCCC3)cc2cc1-n1cc(-c2ccsc2)nn1`, the “activity change, negative = inhibition” value was 6.15%.

As to `COc1ccc(-c2ccc(Nc3ccc(S(=O)(=O)N4CCCC4)cc3)nn2)cc1OC`, the Potency was 12.6 µM (active).

On to `Cc1ccc(C)c(NC(=O)C(c2ccccc2)N2CCN(CC(=O)NC3CC3)CC2)c1` (stereo unspecified), for which the “activity change, negative = inhibition” value is 20.5%.

Take `COc1ccc(CC(=O)Nc2nc(-c3ccc(F)c(F)c3)cs2)cc1OC`: the Potency is 4.47 µM (active).

Take `CCC1CCCCN1CCCNC(=O)C1CCC(Cn2c(=O)[nH]c3ccccc3c2=O)CC1` (stereo unspecified): the “activity change, negative = inhibition” value was -13.2%.

Regarding `CC(C)[C@@H](C(=O)OCC(=O)c1ccc2c(c1)NC(=O)CO2)N1C(=O)c2ccccc2C1=O`, the “activity change, negative = inhibition” value was -2.05%.

In the case of `COc1ccc(NC(=O)CN(C)C(=O)CC2CCCCC2)cc1`, the “activity change, negative = inhibition” value was -17.7%.

With `COc1ccccc1CCNC(=O)C(=O)NCCC1CCCCN1S(=O)(=O)c1cccs1` (stereo unspecified), the Potency is 35.5 µM (active).

For `CN1C(=O)[C@H]2[C@@H](/C=C/c3ccccc3)N3C(=O)CN(Cc4ccc(-c5ccccc5)cc4)C(=O)[C@@]3(C)[C@H]2C1=O`, the “activity change, negative = inhibition” value is 1.62%.

In the case of `COc1cc(OC)cc(C(=O)NCC(=O)OCc2csc(-c3ccccc3)n2)c1`, the “activity change, negative = inhibition” value was -13.4%.

As to `CC(=O)Nc1ccc(NC(=O)C2CCCN(S(=O)(=O)c3ccc(Cl)cc3)C2)cc1` (stereo unspecified), the “activity change, negative = inhibition” value is 27%.

Consider `COCCN(C(=O)CC1CCCCC1)c1c(N)n(CC(C)C)c(=O)[nH]c1=O`, for which the “activity change, negative = inhibition” value was 2.89%.

Consider `O=C(/C=C/c1ccccc1)c1ccoc1`, for which the “activity change, negative = inhibition” value was 3.26%.

With `CC(=O)N1c2ccc(S(=O)(=O)N3CCCC(C(=O)NCc4ccc(Cl)cc4)C3)cc2CC1C` (stereo unspecified), the Potency is 5.62 µM (active).

In the case of `CC(C)(C)OC(=O)NCCCCCNC(=O)c1[nH]cnc1C(=O)Nc1nccs1`, the “activity change, negative = inhibition” value is -1.35%.

`COCCNc1nc(-n2nc(C)cc2C)nc2sc3c(c12)CCCC3`: the Potency was 10 µM (active).

For the compound `Fc1ccc2cnc(-c3ccccc3)cc2c1`, the “activity change, negative = inhibition” value was 16.1%.

As to `Cc1cc2nnc(SCC(=O)N3CCN(c4ccccc4)CC3)n2c(N)n1`, the “activity change, negative = inhibition” value was 8%.

As for `CCN(CC)C(=O)CN(c1cccc([N+](=O)[O-])c1)S(=O)(=O)c1ccccc1`, the “activity change, negative = inhibition” value was -6.32%.

As to `CCc1nnc(NC(=O)c2cc(S(=O)(=O)N3CCCCC3)ccc2C)s1`, the “activity change, negative = inhibition” value is 9.73%.

On to `O=C(NCCS(=O)(=O)N1CCN(c2ccccc2)CC1)c1ccco1`, for which the activity change, negative = inhibition was 5.8% [at 8.37 µM].

Turning to `O=C(COC(=O)Cc1c[nH]c2ccccc12)NCCc1ccccc1`, the “activity change, negative = inhibition” value was 3.54%.

As to `CC1CCCCC1NC(=O)NC(=O)COC(=O)C1=NN(c2ccccc2)C(=O)CC1` (stereo unspecified), the “activity change, negative = inhibition” value is -10.4%.

As to `Cc1cc(F)ccc1S(=O)(=O)Nc1ccc(C(=O)N(C)Cc2ccco2)cc1`, the “activity change, negative = inhibition” value was 4.73%.

`O=C(Nc1cccc(NC(=O)c2cccc(F)c2)c1)c1ccccc1`: the “activity change, negative = inhibition” value was -10.3%.

Take `CCc1nc(NCCO)c(C#N)c2c1CCCC2`: the “activity change, negative = inhibition” value was -25%.

Consider `COc1cnc(-c2ccccn2)nc1Oc1ccc(C(C)(C)C)cc1`, for which the Potency was 10 µM (active).

Consider `O=S(=O)(NC1CCCCC1)c1ccc(F)c2ccccc12`, for which the Potency was 35.5 µM (active).

As to `Cn1nnnc1SCC(=O)Nc1sccc1C(N)=O`, the “activity change, negative = inhibition” value is 2.96%.

Consider `CCOc1ccc(NC(=O)NNC(=O)c2ccc(Cl)cc2Cl)cc1`, for which the “activity change, negative = inhibition” value was -19.6%.

As to `CCNS(=O)(=O)c1ccc(CCC(=O)N2CCN(c3ccc(OC)cc3)CC2)cc1`, the “activity change, negative = inhibition” value was -29.2%.

As for `CC(C)(C)C(=O)COC(=O)c1cc(S(=O)(=O)N2CCCCC2)ccc1N1CCOCC1`, the “activity change, negative = inhibition” value was -3.73%.

With `COC(=O)c1c(NC(=O)C2CC(C)=C(C)CC2C(=O)O)sc2c1CCCCC2` (stereo unspecified), the “activity change, negative = inhibition” value is 0.726%.

Regarding `O=C(COC(=O)c1cccnc1Cl)NC(=O)NC1CCCCC1`, the “activity change, negative = inhibition” value is 7.18%.

For `CCC(=O)N(CCc1ccccc1)Cc1cc2cc(C)ccc2[nH]c1=O`, the “activity change, negative = inhibition” value was 2.79%.

Turning to `CCCC(=O)N1CCN(c2nnc(-c3ccc(C)cc3)c3ccccc23)CC1`, the Potency is 12.6 µM (active).

For the compound `O=C(COC(=O)CN1C(=O)C2CCCCC2C1=O)Nc1ccc(F)c(F)c1F` (stereo unspecified), the “activity change, negative = inhibition” value was 9.46%.

For the compound `COc1ccccc1N1CC(O)=C(c2nc3ccccc3s2)C1=N`, the Potency is 11.2 µM (active).

`O=C(NNS(=O)(=O)c1c(F)cc(F)c(Cl)c1F)C12CC3CC(CC(C3)C1)C2`: the “activity change, negative = inhibition” value was 6.17%.

On to `O=C(CN1CCN(C2CCS(=O)(=O)C2)CC1)N1N=C(c2ccc(Cl)cc2)CC1c1ccco1` (stereo unspecified), for which the “activity change, negative = inhibition” value was -27.2%.
